PubChem BioAssay (NCATS)
Inconclusive results are not listed. Entries that show only a call come without a potency. Unmarked numbers belong to inactive results. The source made the active and inactive calls. The call rests on the fitted dose curve; in most records, active means well fitted curve in the direction sought with a large enough effect; inconclusive means small, poorly fitted or top-dose-only effect, or another doubt; inactive means no such curve, though single readings can be large; an effect the other way counts as inactive or inconclusive.

Key:
HaCat = assay: Cytotoxic Profiling of Annotated Libraries Using Quantitative High-Throughput Screening (AID 1296008); settings: Five cell lines viability, CellTiter-Glo ATP luminescence, 48-72 h; max response: hits give low values; further: nearly all actives have a fitted effect of over 60% in size
In short: (§1)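 Cells exposed to compounds for 48 or 72 hr at 37 degrees Celsius. Viability read as ATP-coupled luminescence with CellTiter-Glo after 10 min at room temperature.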

KB-3-1 = assay: as above; settings: Five cell lines viability, CellTiter-Glo ATP luminescence, 48-72 h; max response: hits give low values
In short: as §1

NIH3T3 = assay: as above; settings: Five cell lines viability, CellTiter-Glo ATP luminescence, 48-72 h; max response: hits give low values
In short: as §1

C33A = assay: Primary qHTS to identify gynecologic anti-cancer compounds using libraries of approved drugs and bioactive compounds (AID 1345084); settings: Gynecologic cancer cell panel viability, ATPlite luminescence, 48 h; series mostly up to 57.5 µM; further: nearly all actives have a fitted effect of over 55% in size
In short: (§2)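 48 h compound exposure at 37 C, 5% CO2; five-point qHTS. ATPlite luminescence readout of cell ATP.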

CAOV3 = assay: as above; settings: Gynecologic cancer cell panel viability, ATPlite luminescence, 48 h; series mostly up to 57.5 µM
In short: as §2

CASKI = assay: as above; settings: Gynecologic cancer cell panel viability, ATPlite luminescence, 48 h; series mostly up to 57.5 µM
In short: as §2

HeLa = assay: as above; settings: Gynecologic cancer cell panel viability, ATPlite luminescence, 48 h; series mostly up to 57.5 µM
In short: as §2

Hek293T = assay: as above; settings: Gynecologic cancer cell panel viability, ATPlite luminescence, 48 h, control line for the selectivity index; series mostly up to 57.5 µM
In short: as §2

JEG-3 = assay: as above; settings: Gynecologic cancer cell panel viability, ATPlite luminescence, 48 h; series mostly up to 57.5 µM
In short: as §2

Es-2 = assay: as above; settings: Gynecologic cancer cell panel viability, ATPlite luminescence, 48 h; series mostly up to 57.5 µM
In short: as §2

OV90 = assay: as above; settings: Gynecologic cancer cell panel viability, ATPlite luminescence, 48 h; series mostly up to 57.5 µM
In short: as §2
Potency means the concentration at half of the fitted maximal effect.

Cc1ccc(-c2ccc3ncc4c(c3n2)n(C2CCN(C(=O)[C@H](C)O)CC2)c(=O)n4C)cn1
Potency (HaCat): 1.46 µM (active)
Potency (KB-3-1): 0.116 µM (active)
Potency (NIH3T3): 0.231 µM (active)
Potency (C33A): 0.282 µM (active)
Potency (CAOV3): 0.708 µM (active)
Potency (CASKI): 0.794 µM (active)
Potency (HeLa): 1 µM (active)
Potency (Hek293T): 0.355 µM (active)
Potency (JEG-3): 7.08 µM (active)

NC(=O)C(CCC(F)(F)F)N(Cc1ccc(-c2ncon2)cc1F)S(=O)(=O)c1ccc(Cl)cc1 (stereo unspecified)
max response (HaCat): -84.6%
max response (KB-3-1): -38%
max response (NIH3T3): -69%
Potency (C33A): inactive
Potency (CASKI): inactive
Potency (Es-2): inactive
Potency (HeLa): inactive
Potency (Hek293T): inactive
Potency (JEG-3): inactive
Potency (OV90): inactive

CC1(C)CCCC2(C)C(CO)C(CO)=CCC12 (stereo unspecified)
max response (HaCat): 0.151%
max response (KB-3-1): -2.42%
max response (NIH3T3): -1.37%
Potency (C33A): inactive
Potency (CASKI): inactive
Potency (Es-2): inactive
Potency (HeLa): inactive
Potency (Hek293T): inactive
Potency (JEG-3): inactive
Potency (OV90): inactive

COCC1OC(OC(C)(C)C2CCC3(C)C=C(C4CCC5C4(C)CC(O)C4OC(C(C)(C)OC6OC(CO)C(O)C(O)C6NC(C)=O)CCC45C)CCC3O2)C(NC(C)=O)C(O)C1O (stereo unspecified)
max response (HaCat): -6.25%
max response (KB-3-1): 1.62%
max response (NIH3T3): 1.73%
activity change, negative = cytotoxicity (C33A): 10.6% [at 11.6 µM]
activity change, negative = cytotoxicity (CASKI): 12.8% [at 11.6 µM]
activity change, negative = cytotoxicity (Es-2): 0.877% [at 11.6 µM]
activity change, negative = cytotoxicity (HeLa): 1.62% [at 11.6 µM]
activity change, negative = cytotoxicity (Hek293T): -4.4% [at 11.6 µM]
activity change, negative = cytotoxicity (JEG-3): 3.33% [at 11.6 µM]
activity change, negative = cytotoxicity (OV90): 3.61% [at 11.6 µM]

O=C(Nc1ccn[nH]1)c1c(F)cccc1F
max response (HaCat): -3.04%
outcome (KB-3-1): inactive
max response (NIH3T3): 3.6%
Potency (C33A): inactive
Potency (CASKI): inactive
Potency (Es-2): inactive
Potency (HeLa): inactive
Potency (Hek293T): inactive
Potency (JEG-3): inactive
Potency (OV90): inactive

Cc1ccc(S(=O)(=O)Cc2nc(-c3ccc(C(=O)NCc4cccnc4)cc3)oc2C)cc1
Potency (HaCat): 0.146 µM (active)
Potency (KB-3-1): 0.0082 µM (active)
Potency (NIH3T3): 0.0731 µM (active)
Potency (C33A): inactive
Potency (CAOV3): inactive
Potency (JEG-3): inactive
Potency (OV90): inactive

CCOC(=O)C(CCc1ccccc1)NC(C)C(=O)N1C(=O)N(C)CC1C(=O)O (stereo unspecified)
max response (HaCat): -19.4%
outcome (KB-3-1): inactive
max response (NIH3T3): 1.45%
Potency (C33A): inactive
Potency (CASKI): inactive
Potency (Es-2): inactive
Potency (HeLa): inactive
Potency (Hek293T): inactive
Potency (JEG-3): inactive
Potency (OV90): inactive

O=C(O)Cc1ccc2oc(-c3ccc(NC(=O)/C=C/c4ccc(Br)cc4)c(F)c3)nc2c1
max response (HaCat): 2.81%
max response (KB-3-1): 0.378%
max response (NIH3T3): 1.97%
Potency (C33A): inactive
Potency (CASKI): inactive
Potency (Es-2): inactive
Potency (HeLa): inactive
Potency (Hek293T): inactive
Potency (JEG-3): inactive
Potency (OV90): inactive

C/C1=C\[C@H]2OC(=O)[C@@H](C)[C@@H]2CC/C(C(=O)O)=C/CC1
max response (HaCat): -0.286%
max response (KB-3-1): -0.178%
max response (NIH3T3): -2.73%
Potency (C33A): inactive
Potency (CASKI): inactive
Potency (Es-2): inactive
Potency (HeLa): inactive
Potency (Hek293T): inactive
Potency (JEG-3): inactive
Potency (OV90): inactive

CC(O)(CC(=O)O)CC(=O)OCc1ccc(O[C@@H]2O[C@H](CO)[C@@H](O)[C@H](O)[C@H]2O)cc1 (stereo partly specified)
max response (HaCat): 1.6%
outcome (KB-3-1): inactive
max response (NIH3T3): -5.49%
Potency (C33A): inactive
Potency (CASKI): inactive
Potency (Es-2): inactive
Potency (HeLa): inactive
Potency (Hek293T): inactive
Potency (JEG-3): inactive
Potency (OV90): inactive

CC1=C(/C=C/C(C)=C\C=C\C(C)=C/C(=O)O)C(C)(C)CCC1
max response (HaCat): -22.2%
outcome (KB-3-1): inactive
max response (NIH3T3): 0.69%
Potency (C33A): inactive
Potency (CASKI): inactive
Potency (Es-2): inactive
Potency (HeLa): inactive
Potency (Hek293T): inactive
Potency (JEG-3): inactive
Potency (OV90): inactive

Cc1cc(C)c2c(N)c(C(=O)NCc3ccc(Cl)cc3)sc2n1
max response (HaCat): -6.45%
max response (KB-3-1): -4.61%
max response (NIH3T3): -1.38%
Potency (C33A): inactive
Potency (CASKI): inactive
Potency (Es-2): inactive
Potency (HeLa): inactive
Potency (Hek293T): inactive
Potency (JEG-3): inactive
Potency (OV90): inactive

COC(=O)CCC(=O)OC[C@]1(C)CCC[C@@]2(C)C3CC[C@]4(C)C=CC3(CCC12)C4 (stereo partly specified)
max response (HaCat): 1.33%
max response (KB-3-1): 2.37%
max response (NIH3T3): -0.0416%
Potency (C33A): inactive
Potency (CASKI): inactive
Potency (Es-2): inactive
Potency (HeLa): inactive
Potency (Hek293T): inactive
Potency (JEG-3): inactive
Potency (OV90): inactive
